Test [1] addresses CDK3/Cyclin E (Homo sapiens) (UniProt P24864+Q00526). Particulars: at 1 µM.
Test [2] deals with Cyclin-dependent kinase 4 (Homo sapiens) (UniProt P11802). Particulars: at 0.1 µM.
For test [3] the target is unchanged. Particulars: at 1 µM.
Test [4] concerns the target Cyclin-dependent kinase 5 (Homo sapiens) (UniProt Q00535). Particulars: at 0.1 µM.
Test [5] shares this target. Particulars: at 1 µM.
For test [6], the target named is Cyclin-dependent kinase 6 (Homo sapiens) (UniProt Q00534). Particulars: at 0.1 µM.
Test [7] shares this target. Particulars: at 1 µM.
For test [8], the target named is Dual specificity protein kinase CLK2 (Homo sapiens) (UniProt P49760). Particulars: at 0.1 µM.
Test [9] shares this target. Particulars: at 1 µM.
For test [10], the target named is Dual specificity protein kinase CLK3 (Homo sapiens) (UniProt P49761). Particulars: at 0.1 µM.
Sequence of Dual specificity protein kinase CLK3 (Homo sapiens) (P49761 whole entry, looked up): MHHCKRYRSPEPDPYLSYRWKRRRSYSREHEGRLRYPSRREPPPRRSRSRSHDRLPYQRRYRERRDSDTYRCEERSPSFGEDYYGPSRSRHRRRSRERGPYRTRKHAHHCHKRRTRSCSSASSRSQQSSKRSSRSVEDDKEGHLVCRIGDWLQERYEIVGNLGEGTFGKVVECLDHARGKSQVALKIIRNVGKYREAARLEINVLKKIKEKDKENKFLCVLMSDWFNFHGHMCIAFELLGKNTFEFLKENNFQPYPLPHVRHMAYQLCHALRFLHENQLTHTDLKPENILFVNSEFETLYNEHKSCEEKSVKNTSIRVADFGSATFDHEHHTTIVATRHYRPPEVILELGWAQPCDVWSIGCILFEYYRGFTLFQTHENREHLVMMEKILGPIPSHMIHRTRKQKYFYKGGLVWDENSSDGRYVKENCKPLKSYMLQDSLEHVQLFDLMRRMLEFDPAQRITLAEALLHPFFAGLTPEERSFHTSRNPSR

Sequence of CDK3/Cyclin E (Homo sapiens) (P24864 whole entry, looked up): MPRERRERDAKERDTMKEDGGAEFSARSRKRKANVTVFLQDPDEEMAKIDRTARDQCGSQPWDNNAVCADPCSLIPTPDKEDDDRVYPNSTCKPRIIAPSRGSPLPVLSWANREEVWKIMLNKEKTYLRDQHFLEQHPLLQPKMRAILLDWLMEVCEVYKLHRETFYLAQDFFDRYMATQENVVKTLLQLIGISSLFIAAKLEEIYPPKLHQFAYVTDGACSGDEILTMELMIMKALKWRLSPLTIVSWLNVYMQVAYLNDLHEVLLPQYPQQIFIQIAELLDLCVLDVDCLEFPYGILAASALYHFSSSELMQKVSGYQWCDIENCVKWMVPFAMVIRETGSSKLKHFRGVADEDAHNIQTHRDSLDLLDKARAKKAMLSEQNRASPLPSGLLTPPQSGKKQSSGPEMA
Sequence of CDK3/Cyclin E (Homo sapiens) (Q00526 whole entry, looked up): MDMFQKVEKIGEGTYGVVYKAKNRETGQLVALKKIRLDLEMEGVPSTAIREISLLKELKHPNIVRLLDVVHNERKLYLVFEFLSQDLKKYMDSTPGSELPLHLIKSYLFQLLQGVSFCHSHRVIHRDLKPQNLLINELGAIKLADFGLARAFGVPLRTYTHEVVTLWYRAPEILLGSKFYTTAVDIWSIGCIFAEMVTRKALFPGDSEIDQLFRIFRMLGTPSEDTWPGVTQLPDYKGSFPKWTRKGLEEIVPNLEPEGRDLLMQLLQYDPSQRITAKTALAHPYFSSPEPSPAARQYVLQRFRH
Sequence of Cyclin-dependent kinase 6 (Homo sapiens) (Q00534 whole entry): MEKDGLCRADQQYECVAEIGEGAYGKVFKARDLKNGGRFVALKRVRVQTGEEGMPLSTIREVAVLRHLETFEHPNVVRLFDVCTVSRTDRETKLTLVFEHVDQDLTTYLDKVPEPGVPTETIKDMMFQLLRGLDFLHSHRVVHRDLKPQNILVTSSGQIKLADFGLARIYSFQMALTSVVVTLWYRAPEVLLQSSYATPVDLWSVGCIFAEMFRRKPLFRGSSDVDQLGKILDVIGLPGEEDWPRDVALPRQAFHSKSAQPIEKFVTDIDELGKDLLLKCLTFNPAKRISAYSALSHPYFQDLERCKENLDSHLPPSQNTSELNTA
Sequence of Cyclin-dependent kinase 5 (Homo sapiens) (Q00535 whole entry, looked up): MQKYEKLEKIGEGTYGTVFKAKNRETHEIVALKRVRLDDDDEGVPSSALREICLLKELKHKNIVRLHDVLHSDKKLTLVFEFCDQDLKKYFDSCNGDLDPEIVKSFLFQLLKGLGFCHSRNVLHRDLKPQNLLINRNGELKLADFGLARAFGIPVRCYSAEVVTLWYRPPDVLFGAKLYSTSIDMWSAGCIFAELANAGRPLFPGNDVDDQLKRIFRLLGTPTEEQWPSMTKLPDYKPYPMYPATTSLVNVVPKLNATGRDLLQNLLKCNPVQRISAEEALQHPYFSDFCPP
Sequence of Dual specificity protein kinase CLK2 (Homo sapiens) (P49760 whole entry, looked up): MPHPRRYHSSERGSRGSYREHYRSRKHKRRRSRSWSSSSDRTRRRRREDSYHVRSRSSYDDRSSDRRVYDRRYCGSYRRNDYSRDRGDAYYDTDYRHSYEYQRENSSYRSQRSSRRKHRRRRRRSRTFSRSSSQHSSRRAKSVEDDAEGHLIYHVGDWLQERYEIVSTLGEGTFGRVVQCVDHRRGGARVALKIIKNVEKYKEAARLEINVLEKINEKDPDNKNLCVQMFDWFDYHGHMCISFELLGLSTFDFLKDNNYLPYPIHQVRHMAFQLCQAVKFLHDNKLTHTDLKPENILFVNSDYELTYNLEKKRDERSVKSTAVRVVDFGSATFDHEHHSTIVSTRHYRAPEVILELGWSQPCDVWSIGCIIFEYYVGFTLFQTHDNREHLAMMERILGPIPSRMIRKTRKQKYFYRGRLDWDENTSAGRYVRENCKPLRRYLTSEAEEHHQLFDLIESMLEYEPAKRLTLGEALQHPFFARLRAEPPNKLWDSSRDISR
Sequence of Cyclin-dependent kinase 4 (Homo sapiens) (P11802 whole entry): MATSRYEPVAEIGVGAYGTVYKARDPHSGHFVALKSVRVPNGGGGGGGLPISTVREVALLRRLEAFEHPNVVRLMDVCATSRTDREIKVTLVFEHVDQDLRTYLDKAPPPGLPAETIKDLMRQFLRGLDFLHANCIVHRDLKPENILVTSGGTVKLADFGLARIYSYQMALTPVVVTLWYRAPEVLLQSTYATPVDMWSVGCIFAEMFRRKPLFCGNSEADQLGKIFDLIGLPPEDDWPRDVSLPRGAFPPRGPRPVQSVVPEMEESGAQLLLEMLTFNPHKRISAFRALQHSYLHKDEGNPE

Regarding `COc1cccc(COc2cc(-n3cnc4ccccc43)sc2C(N)=O)c1`, the inhibition was -2.65% in test [1]; 0.26% in [2]; 1.36% in test [3]; -0.51% in test [4]; -0.16% in test [5]; -4.03% in test [6]. In addition, the inhibition in test [7] is -1%; in test [8], 0.48%; in test [9], 1.3%; in test [10] it was -0.79%.
`COc1cc2c(cc1Nc1nc(Nc3ccsc3C(N)=O)c3cc[nH]c3n1)N(C(=O)CN(C)C)CCC2`: the inhibition was -1.3% in [1]; 3.79% in test [2]; 5.67% in test [3]; 0.94% in test [4]; -0.24% in test [5]; 5.85% in test [6]. The inhibition turned out to be 6.19% in test [7], 15.6% in test [8], 72% in [9] and 1.22% in test [10].
Turning to `Nc1nonc1-c1nc2cnccc2n1C1CCCCC1`, the inhibition in test [1] is 11.3%; in [2] it was 0.8%; in test [3], 5.81%; in test [4] it was 5%; in test [5], 18%; in [6], -5.33%. Moreover, the inhibition in test [7] is 1.64%; in test [8], 3.99%; in test [9], 39.2%; in [10], -0.8%.
On to `Fc1ccc(-c2ncn(C3CCNCC3)c2-c2ccnc(Oc3ccccc3)n2)cc1`, for which the inhibition is -2.25% in test [1]; -3.54% in [2]; -2.32% in test [3]; -3.32% in test [4]; -2.14% in test [5]; -6.2% in [6]. Further, the inhibition in test [7] was -4.11%; in test [8], 0.8%; in test [9] it was -0.83%; in [10], -3.78%.
In the case of `CCn1c(-c2nonc2N)nc2c(C#CC(C)(C)O)nc(O[C@@H](CN)c3ccccc3)cc21`, the inhibition was -0.03% in test [1]; 1.37% in test [2]; 4.92% in test [3]; 2.41% in [4]; 4.69% in test [5]; -4.5% in test [6]. The inhibition was 3.24% in [7], 10.2% in test [8], 56.3% in test [9] and -1.43% in [10].
As for `CCn1c(-c2nonc2N)nc2c(C#CC(C)(C)O)ncc(OCC3CCNCC3)c21`, the inhibition in [1] was 1.62%; in [2], -1.61%; in test [3], 3.91%; in test [4], 1.05%; in [5] it was 5.69%; in test [6] it was -0.95%. Besides, the inhibition in test [7] is 4.82%; in test [8], 5.25%; in test [9] it was 29.4%; in test [10], -2.14%.
Take `COc1cc(C=NNc2ncnc3c2cnn3Cc2ccccc2)ccc1O`: the inhibition in test [1] is 2.73%; in test [2], 0.2%; in [3] it was 5.23%; in [4], 2.79%; in test [5], 16.2%; in [7], -0.46%. Besides, the inhibition in test [8] is -0.27%; in test [9] it was 3.62%; in test [10] it was 0.25%.
For the compound `CCn1c(-c2nonc2N)nc2c(C#CCN)ncc(OCCCN)c21`, the inhibition in test [1] was 2.11%; in test [2], -2.32%; in test [3] it was -2.14%; in test [4] it was 1.95%; in test [5], 1.6%; in test [6], 0.56%. Besides, the inhibition in test [7] was -5.81%; in test [8], 1.13%; in [9], 0.74%; in test [10], -0.24%.
As for `CCn1c(-c2nonc2N)nc2c(C#CC(C)(C)O)ncc(OC[C@@H]3CCCN3)c21`, the inhibition in test [1] was -4.39%; in test [2], 0.04%; in test [3] it was 1.01%; in test [4] it was -0.13%; in test [5], -0.81%; in test [6], -2.82%. Further, the inhibition in test [7] was -5.08%; in test [8], 1.88%; in test [9], 9.59%; in [10], 0.26%.
As for `NS(=O)(=O)c1ccc(-c2ccc3c(NC(=O)C4CC4)n[nH]c3c2)cc1`, the inhibition was determined as 5.48% in test [1]; 3.11% in [2]; 6.7% in test [3]; 2.07% in [4]; 4.41% in [5]; 13.7% in test [6]. For the same compound, the inhibition in [7] is 46.3%; in test [8], 1.09%; in test [9] it was -0.2%; in test [10], 0.84%.
For `NC(=O)c1sc(-n2cnc3cc(C(F)(F)F)ccc32)cc1OCc1ccccc1Br`, the inhibition in test [1] is -2.44%; in test [2] it was 1.17%; in test [3] it was 2.92%; in [4] it was 0.88%; in test [5], 2.08%; in test [6] it was -0.56%. For the same compound, the inhibition in test [7] is -1.42%; in test [8], 0.89%; in test [9], 0.1%; in test [10], -0.27%.
Take `NS(=O)(=O)c1ccc(N/C=C2\C(=O)Nc3ccc4ncsc4c32)cc1`: the inhibition in [1] amounted to 94.7%; in test [2] it was 30.7%; in test [3], 64.6%; in [4], 60.7%; in [5] it was 72.8%; in test [6], 36.8%. For the same compound, the inhibition in test [7] was found to be 69%; in test [8], 11.6%; in [9], 64.1%; in [10], 1.81%.
Regarding `Cc1cc(-c2ccco2)cc(C)c1/C=C/c1cncc(-c2nn[nH]n2)c1`, the inhibition was -1.27% in test [1]; 0.48% in [2]; 2.4% in [3]; 0.53% in test [4]; 1.53% in test [5]; -2.45% in test [6]. The inhibition is -0.96% in [7], -1.47% in test [8], -2.94% in test [9] and 0.27% in [10].
Regarding `COc1cccc(-n2ncc3c(N/N=C/c4ccncc4)ncnc32)c1`, the inhibition in test [1] is 49.4%; in [2] it was 16.5%; in test [3], 52.6%; in [4], 39.7%; in [5] it was 78.8%; in test [6] it was 15.4%. The inhibition in test [7] worked out at 51.1%; in [8], 4.97%; in test [9], 35%; in test [10] it was 4.27%.

What is called inhibition is the change of the read-out against control, counted positive when it falls.

(Values after ChEMBL document CHEMBL1961873, “Compounds: GSK PKIS; Assays: Nanosyn kinase panel” (2012).)
